Measured values reported in PubChem BioAssay AID720709 (National Center for Advancing Translational Sciences (NCATS), 2013).
Out of some 360,000 compounds screened, about 520 (0.14%) were called active. Inconclusive results (about 3%) are left out. The call rests on the fitted dose curve; in most records, active means well fitted inhibition curve with a large enough effect; inconclusive means small, poorly fitted or top-dose-only effect; inactive means no such curve, though single readings can be large or run the other way. For the sample, actives were picked, then their nearest neighbours and some compounds at random.

Each molecule was assayed against Rap guanine nucleotide exchange factor 3 (Homo sapiens) (UniProt O95398) (assay: qHTS for Antagonist of cAMP-regulated guanine nucleotide exchange factor 3 (EPAC1): primary screen). Conditions: EPAC1 GEF assay, Rap1b-BODIPY-GDP exchange fluorescence; series mostly up to 115 µM; activity change, negative = inhibition: at the top concentration.
Source text: In multi-cellular eukaryotic organisms, the effects of cAMP are transduced by two ubiquitously-expressed intracellular cAMP receptors, the classic protein kinase A/cAMP-dependent protein kinase (PKA/cAPK) and the more recently discovered exchange protein directly activated by cAMP/cAMP-regulated guanine nucleotide exchange factor (EPAC/cAMP-GEF). Both PKA and EPAC are ubiquitously expressed in all tissues, and an increase in intracellular cAMP levels will lead to the activation of both PKA and EPAC. Therefore, careful dissections of the individual role and relative contribution of EPAC and PKA within the overall cAMP signaling in various model systems are critical for further elucidating the mechanism of cAMP signaling. To date no EPAC-specific antagonists and agonist, as well as isoform-specific agonists have been reported, and developing EPAC-specific pharmacological probes to determine the physiological functions that EPAC play in the overall cAMP-mediated signaling remains a major challenge within the research field. Furthermore, identified regulators of EPAC may lead to new mechanism-based therapeutic strategies specifically targeting the EPAC / cAMP-signaling components as EPAC has been implicated to play important roles in major human pathological conditions such as diabetes, heart disease, and cancer. This qHTS will be used to screen the Molecular Libraries Small Molecule Repository (MLSMR) as a concentration-titration series using the NCGC unique quantitative screening (qHTS) platform to find inhibitors for EPAC1. In addition, this assay will also be used as a counterscreen for the EPAC2 qHTS. This fluorescent based assay is developed and validated for EPAC1 that measures exchange using EPAC effector Rap1 complex with BODIPY-GDP, a GDP analog with a tethered fluorophores. Inhibitors are identified by monitoring the change in fluorescence signal as the exchanged free BODIPY-GDP has a reduced fluorescence compared to Rap1-bound BODIPY-GDP. Decrease in signal (inhibition) is the desired outcome for the EPAC1 antagonist while no activity in this assay is desired for the EPAC2 antagonist counterscreen. de Rooij, J., Zwartkruis, F. J., Verheijen, M. H., Cool, R. H., Nijman, S. M., Wittinghofer, A., and Bos, J.L. (1998) Nature 396, 474-477 [2] Kawasaki, H., Springett, G. M., Mochizuki, N., Toki, S., Nakaya, M., Matsuda, M., Housman, D. E., and Graybiel, A. M. (1998) Science 282, 2275-2279 NIH Chemical Genomics Center [NCGC] NIH Molecular Libraries Probe Centers Network [MLPCN] MLPCN Grant: NS066510 Assay Submitter (PI): Xiaodong Cheng, The University of Texas, Medical Branch
Briefly, three uL of reagents (100 nM EPAC1, 250 nM RAP1B-BODIPY-GDP, 50 uM GDP) were dispensed into a 1536-well Greiner black solid-bottom medium binding assay plate. Controls and test compounds (23 nL) were transferred to the plate via a Kalypsys pin tool equipped with a 1536-pin array. The plates were centrifuged at 1,000 rpm for 15 seconds followed by 5 minute incubation at room temperature. The assay plates were read at 5 minute intervals for 30 minutes in the ViewLux plate reader using 480nm excitation and 540nm emission filters. The results were normalized to the […] positive control ATA and DMSO.
Further: nearly all actives have a fitted effect of over 50% in size.
Potency means the concentration at half of the fitted maximal effect.

Chain of Rap guanine nucleotide exchange factor 3 (Homo sapiens) (O95398 whole entry, looked up): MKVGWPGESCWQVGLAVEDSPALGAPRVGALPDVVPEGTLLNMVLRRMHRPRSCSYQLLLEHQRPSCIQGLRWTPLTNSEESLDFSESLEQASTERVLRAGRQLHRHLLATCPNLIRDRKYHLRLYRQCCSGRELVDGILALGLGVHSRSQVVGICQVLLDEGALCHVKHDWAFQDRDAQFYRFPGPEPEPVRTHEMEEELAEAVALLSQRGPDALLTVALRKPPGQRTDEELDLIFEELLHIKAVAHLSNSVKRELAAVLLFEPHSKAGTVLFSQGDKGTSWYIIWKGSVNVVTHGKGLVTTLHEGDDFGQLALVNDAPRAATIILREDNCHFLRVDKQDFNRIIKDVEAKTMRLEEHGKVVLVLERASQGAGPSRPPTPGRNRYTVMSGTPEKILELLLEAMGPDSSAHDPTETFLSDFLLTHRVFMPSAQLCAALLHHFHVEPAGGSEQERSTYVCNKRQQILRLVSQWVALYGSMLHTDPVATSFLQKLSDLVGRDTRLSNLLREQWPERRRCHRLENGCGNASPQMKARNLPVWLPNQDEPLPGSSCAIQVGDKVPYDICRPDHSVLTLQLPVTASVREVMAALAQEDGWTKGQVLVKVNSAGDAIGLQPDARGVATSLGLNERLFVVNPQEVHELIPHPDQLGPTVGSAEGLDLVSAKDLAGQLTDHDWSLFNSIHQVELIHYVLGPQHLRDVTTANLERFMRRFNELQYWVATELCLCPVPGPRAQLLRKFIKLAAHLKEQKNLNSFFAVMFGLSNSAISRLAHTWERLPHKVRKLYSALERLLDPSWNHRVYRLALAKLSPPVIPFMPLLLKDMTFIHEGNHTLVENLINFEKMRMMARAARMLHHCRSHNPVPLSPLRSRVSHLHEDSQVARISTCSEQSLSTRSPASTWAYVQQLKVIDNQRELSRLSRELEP

SMILES | activity change, negative = inhibition | Potency
Oc1cccc2cc(-c3ccncc3)cnc12 | 3.21% (inactive) | 
COc1ccc2c(C)c(CCC(=O)NC3CC3)c(=O)oc2c1C | -3.71% (inactive) | 
CCOC(=O)c1ccc(-c2ccc3ncnc(N(C)Cc4sccc4C)c3c2)o1 | -20.6% (inactive) | 
COC(=O)C[C@H]1C=C[C@@H](NS(=O)(=O)c2ccc(C)cc2)[C@@H](CO)O1 | 14% (inactive) | 
CCOc1ccc(Br)cc1S(=O)(=O)Nc1ccc(S(=O)(=O)Nc2cc(C)on2)cc1 |  | 39.8 µM (active)
Cn1cnc(S(=O)(=O)N2C[C@@H](O)COC[C@@H]3O[C@H](CC(=O)NC4CCC4)CC[C@H]32)c1 | -13.4% (inactive) | 
CC(C)C[C@H]1CNC(=O)C(=O)N1C[C@@H]1CCCN1C[C@H](Cc1ccccc1)N1C[C@H](CC(C)C)N(CC2CCCCCC2)C(=O)C1=O | 18.3% (inactive) | 
Cc1ccc(S(=O)(=O)NCCC(=O)NNC(=O)C2COc3ccccc3O2)cc1 (stereo not given) | 8.04% (inactive) | 
CCCNC(=O)C[C@@H]1CC[C@@H]2[C@H](COC[C@H](O)CN2C(=O)c2cc(Cl)cc(Cl)c2)O1 | -0.835% (inactive) | 
CCCCc1c(-c2ccc(Cl)cc2)ncn1CCc1ccccc1OC | -17.1% (inactive) | 
CCOC(=O)c1cc2cc(OC)ccc2n1C1CCN(C)CC1 | -3.06% (inactive) | 
CCOC(=O)N1C(=O)C[C@](Sc2ccc(C)cc2)(C(=O)OC)[C@H]1c1ccccc1 | -13.4% (inactive) | 
CCCCN1C(=O)C(CC(=O)NCc2cccs2)CC(C(=O)N2CCCCCC2)=C1C (stereo not given) | 3.73% (inactive) | 
NC1=CC(=O)C(=O)c2cccnc21 |  | 56.2 µM (active)
CCC(c1nnnn1-c1ccc2c(c1)OCCO2)N1CCN(c2ccc(C(F)(F)F)cn2)CC1 (stereo not given) | -0.835% (inactive) | 
CCCCOCCCNC(=O)C[C@@H]1C[C@@]2(C(=O)OC)CCCCC=C2N(CCC2=CCCCC2)C1=O | -20.6% (inactive) | 
Cc1ccc(Cc2c(-c3ccc(Cl)cc3)nc3c4ccccc4ccn23)cc1 | 10.1% [at 57.5 µM] (inactive) | 
CCOc1ccc(CCN2C(=S)N([C@@H](CC(C)C)CN3CCC[C@@H]3CN3C(=S)NC[C@@H]3Cc3ccc(O)cc3)C[C@@H]2Cc2ccc(O)cc2)cc1 | -20.9% (inactive) | 
CC(C)OC(=O)CC(=O)CC(O)c1cccc([N+](=O)[O-])c1 (stereo not given) | 10.8% (inactive) | 
O=S1(=O)CC(N2CCN(CCO)CC2)CN1Cc1cn(Cc2cccc(Cl)c2)nn1 (stereo not given) | -1.43% (inactive) | 
O=C(C(=O)N1CCN(c2ccccc2)CC1)c1ccc2c(c1)OCO2 | 1.25% (inactive) | 
CCOC(=O)[C@]12CCC=C1N(Cc1cccc3ccccc13)C(=O)[C@H](CC(=O)NCc1cccc(C(F)(F)F)c1)C2 | -22.9% (inactive) | 
FC(F)(F)c1cccc(-c2nc3ccccc3n2C(c2ccccc2)c2nc3ccccc3[nH]2)c1 (stereo not given) | -10.9% (inactive) | 

SMILES | activity change, negative = inhibition | Potency
CC(=O)N1Cc2cc(C(=O)NCc3cccc(F)c3)nc(-c3cccc(C4=CCCC4)c3)c2[C@H]1CCO | -4.59% (inactive) | 
Fc1cccc(Cc2c(-c3cccc(Cl)c3)nc3ccc(Br)cn23)c1 | -9.71% (inactive) | 
CC(C)c1cc(Cn2c3ccccc3c(=O)n2C(C)Cn2cc(C3CC3)nn2)on1 (stereo not given) | -18.3% (inactive) | 
C[C@@H]1CC2=C(C(=O)OC(C)(C)O2)[C@@H](C2CC2)O1 | 3.98% (inactive) | 
CO[C@@H]1CN(C)C(=O)c2cc(NC(=O)C3CC3)ccc2OC[C@H](C)N(C(=O)CN2CCOCC2)C[C@@H]1C | -0.664% (inactive) | 
CC1Cc2[nH][nH]c(=O)c2C(C2CCCC2)O1 (stereo not given) | -1.95% (inactive) | 
Cc1ccc(-c2c(N)nc3ncccn23)cc1 | -8.75% (inactive) | 
CCC(C(=O)NCc1ccccc1)n1c(Cc2cc(F)cc(F)c2)nc2ccccc21 (stereo not given) | -11.9% (inactive) | 
CCCCC(O)C1=C[N+](=O)CC=C1 (stereo not given) | 14.4% (inactive) | 
CCC(C(=O)NC(C)(C)C)n1c(-c2ccccc2)nc2ccccc21 (stereo not given) | -11.7% (inactive) | 
COC(=O)c1ccc2nc(-c3ccc(C)cc3)c(Cc3ccc(OC)cc3C)n2c1 | -20.7% (inactive) | 
COc1ccc(CC(N)c2csc(NC(=O)Nc3ccc(C(C)C)cc3)n2)cc1 (stereo not given) | -15.8% (inactive) | 
CC(C)C[C@H]1CNC(=O)C(=O)N1C[C@H]1CCCN1C[C@H](Cc1ccc(O)cc1)N1C[C@H](CC(C)C)N(CC2CCCCCC2)C(=O)C1=O | -10.1% (inactive) | 
CCCCNC(=O)OC1CC2CC1[C@H]1CCCCN1C2=O (stereo not given in full) | -17.4% (inactive) | 
COc1ccc(CC(N)c2csc(NC(=O)NC(c3ccccc3)c3ccccc3)n2)cc1 (stereo not given) | -11.6% (inactive) | 
COc1ccc(C(=O)C(OP(=O)(OC)OC)c2ccccc2OC)cc1 (stereo not given) | -3.79% (inactive) | 
CCCc1nc2ccccc2n1C(C)C(=O)NC(C)(C)C (stereo not given) | 1.55% (inactive) | 
Cc1ccc(S(=O)(=O)N[C@H](CO)C(C)C)cc1 | -3.21% (inactive) | 
COc1ccc(C(C#N)=C2C=CC(=NO)c3ccccc32)cc1 | -2.56% (inactive) | 
COc1ccc(C(=O)Nc2cccc(/C=C(/CCC(=O)O)c3nc4ccccc4s3)c2)cc1 |  | 35.5 µM (active)
O=C(CCc1ccccc1Cl)Nc1ccc(S(=O)(=O)Nc2nccs2)cc1 | -9.94% (inactive) | 
CCOC(=O)[C@]12CCCC=C1N(CCC1=CCCCC1)C(=O)[C@H](CC(=O)NCCCCc1ccccc1)C2 | -11.2% (inactive) | 
